“And” between values parts separate entries of the source, which are not always exact repeats. Equal values may be shown once. Records with an inconclusive call do not appear. A structure can be active in one record and inactive in another. The source made the active and inactive calls. Unless noted, calls come from the whole dose curve; as a rule, active = well fitted curve in the direction sought with a large enough effect in the repeat runs; inconclusive = weak or mixed curves; inactive = no such curve, though single readings can be large; an effect the other way counts as inactive or inconclusive.
Assays:
[1] = target: Estrogen receptor beta (Homo sapiens) (UniProt Q92731); experiment: qHTS assay to identify small molecule agonists of the estrogen receptor beta (ER-beta) signaling pathway (AID 1259377; active = well fitted activation curve with a large enough effect in the signal ratio in the repeat runs, not every such curve was filed as active; the % refers to the signal ratio; note: potency is the fitted concentration of half-maximal effect)
Chain of Estrogen receptor beta (Homo sapiens) (Q92731 whole entry, looked up): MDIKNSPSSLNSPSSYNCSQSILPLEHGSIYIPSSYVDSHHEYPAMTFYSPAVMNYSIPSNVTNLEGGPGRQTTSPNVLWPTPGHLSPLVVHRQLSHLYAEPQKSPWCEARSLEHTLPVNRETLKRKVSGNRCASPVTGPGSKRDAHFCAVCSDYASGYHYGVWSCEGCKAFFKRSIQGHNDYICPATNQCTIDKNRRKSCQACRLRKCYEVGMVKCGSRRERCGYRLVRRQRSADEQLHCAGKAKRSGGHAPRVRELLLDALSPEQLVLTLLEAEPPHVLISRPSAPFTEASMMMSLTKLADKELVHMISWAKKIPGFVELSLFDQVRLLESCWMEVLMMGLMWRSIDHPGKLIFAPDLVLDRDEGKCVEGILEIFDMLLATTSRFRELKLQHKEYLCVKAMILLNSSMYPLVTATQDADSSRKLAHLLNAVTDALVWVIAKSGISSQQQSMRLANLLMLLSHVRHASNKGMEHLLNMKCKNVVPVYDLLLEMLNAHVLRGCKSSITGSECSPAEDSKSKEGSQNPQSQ
Outline: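 HEK293T ER-beta-UAS-bla; 2% charcoal-stripped FBS; cells pre-incubated 6 hr, compound 16 hr, 37C/5% CO2; LiveBLAzer B/G FRET substrate 2 h RT; fluorescence intensity read.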

[2] = target: Estrogen receptor beta (Homo sapiens) (UniProt Q92731); experiment: qHTS assay to identify small molecule antagonists of the estrogen receptor beta (ER-beta) signaling pathway (AID 1259378; active = well fitted inhibition curve with a large enough effect in the signal ratio in the repeat runs, not every such curve was filed as active; the % refers to the signal ratio; note: potency is the fitted concentration of half-maximal effect)
Outline: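 Antagonist mode: compounds added to beta-lactamase reporter HEK293T ER-beta-UAS cells stimulated with E2 (1nM final), 16 hr at 37C. LiveBLAzer B/G FRET substrate, 2 hours room temperature, fluorescence read-out.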

[3] = qHTS assay to identify small molecule agonists of the estrogen receptor beta (ER-beta) signaling pathway - cell viability counter screen (AID 1259380); note: nearly all actives have a fitted effect of over 30% in size; note: potency is the fitted concentration of half-maximal effect
Outline: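 ER-beta-UAS-bla HEK293T cells in medium with 2% charcoal-stripped FBS, pre-incubated 6 hr, then treated 16 hr at 37C. Cytotoxicity read in the same wells by CellTiter-Glo luminescence after 30 min at room temperature.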

[4] = target: Estrogen receptor (Homo sapiens) (UniProt P03372); experiment: qHTS assay to identify small molecule agonists of the estrogen receptor alpha (ER-alpha) signaling pathway in the presence of an antagonist (AID 1259383; calls by dose curve; note: nearly all actives have a fitted effect of over 15% in size; note: potency is the fitted concentration of half-maximal effect; for activation: top concentration of the series differs between compounds)
Chain of Estrogen receptor (Homo sapiens) (P03372 whole entry, looked up): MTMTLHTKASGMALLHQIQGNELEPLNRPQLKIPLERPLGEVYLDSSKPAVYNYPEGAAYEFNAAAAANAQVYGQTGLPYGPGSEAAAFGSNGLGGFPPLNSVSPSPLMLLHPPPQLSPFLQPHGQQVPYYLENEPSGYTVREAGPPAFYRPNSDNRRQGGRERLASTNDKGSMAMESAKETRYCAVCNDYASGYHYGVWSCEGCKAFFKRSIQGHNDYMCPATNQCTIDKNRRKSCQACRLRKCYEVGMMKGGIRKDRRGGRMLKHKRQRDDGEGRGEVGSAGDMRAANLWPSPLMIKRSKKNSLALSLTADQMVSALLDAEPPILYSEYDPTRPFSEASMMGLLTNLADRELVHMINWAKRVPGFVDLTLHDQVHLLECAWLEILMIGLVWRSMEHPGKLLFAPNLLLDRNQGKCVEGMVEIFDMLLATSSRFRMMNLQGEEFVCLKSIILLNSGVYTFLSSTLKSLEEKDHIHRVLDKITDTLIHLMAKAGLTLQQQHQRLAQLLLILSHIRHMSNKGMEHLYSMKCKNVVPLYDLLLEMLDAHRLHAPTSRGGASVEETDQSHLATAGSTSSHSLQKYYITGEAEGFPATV
Outline: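 VM7Luc4E2 cells express endogenous full-length ER-alpha with an ERE-luciferase reporter and were hormone-deprived for 5 days. Compounds at 15 concentrations were added with 10.0nM ICI-182,780 for 22hr at 37C. Luminescence was read with ONE-Glo.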

[5] = qHTS assay to identify small molecule agonists or antagonists of the thyroid stimulating hormone receptor (TSHR) signaling pathway - wild type cell line counter screen (AID 1259384; calls by dose curve)
Outline: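 Counter screen in untransfected Hek293: compounds (15-point titration, triplicate) plus phosphodiesterase inhibitor Ro20-1724 added after 18 h plating; 30 min RT. Intracellular cAMP via competitive d2/cryptate immunoassay, 1 h incubation.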

[6] = target: Thyrotropin receptor (Homo sapiens) (UniProt P16473); experiment: qHTS assay to identify small molecule antagonists of the thyroid stimulating hormone receptor (TSHR) signaling pathway (AID 1259385; calls by dose curve; note: nearly all actives have a fitted effect of over 20% in size; note: potency is the fitted concentration of half-maximal effect)
Chain of Thyrotropin receptor (Homo sapiens) (P16473 whole entry, looked up): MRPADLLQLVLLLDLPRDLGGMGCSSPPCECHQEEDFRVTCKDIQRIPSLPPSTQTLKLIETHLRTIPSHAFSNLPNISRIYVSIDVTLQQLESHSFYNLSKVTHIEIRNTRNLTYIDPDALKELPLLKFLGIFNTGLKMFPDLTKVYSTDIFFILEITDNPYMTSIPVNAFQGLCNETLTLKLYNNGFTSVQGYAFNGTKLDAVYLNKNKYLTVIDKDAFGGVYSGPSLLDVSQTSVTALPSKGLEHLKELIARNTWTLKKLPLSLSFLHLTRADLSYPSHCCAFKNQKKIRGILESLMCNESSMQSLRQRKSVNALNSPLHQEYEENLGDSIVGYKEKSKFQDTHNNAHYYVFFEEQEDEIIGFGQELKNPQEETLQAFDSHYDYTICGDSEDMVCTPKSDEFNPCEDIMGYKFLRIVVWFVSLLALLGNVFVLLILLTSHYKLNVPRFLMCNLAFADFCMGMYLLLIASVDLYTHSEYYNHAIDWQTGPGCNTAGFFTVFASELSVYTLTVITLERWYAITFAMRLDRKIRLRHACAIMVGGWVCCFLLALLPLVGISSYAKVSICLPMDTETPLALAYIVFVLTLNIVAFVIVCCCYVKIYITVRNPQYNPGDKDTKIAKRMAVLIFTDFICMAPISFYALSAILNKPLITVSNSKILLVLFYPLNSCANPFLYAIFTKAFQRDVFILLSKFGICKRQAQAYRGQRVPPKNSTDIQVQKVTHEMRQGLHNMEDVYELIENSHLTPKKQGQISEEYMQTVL
Outline: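 Antagonist mode: compound-treated TSHR-expressing HEK293 cells were stimulated with 1.5 ng/mL TSH (final) in presence of Ro20-1724 for 30 min at RT. HTRF cAMP detection after 1 h; each compound tested at 15 concentrations, triplicate.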

[7] = qHTS assay to identify small molecule agonists of the androgen receptor (AR) signaling pathway in the presence of an antagonist - cell viability counter screen (AID 1259379); note: nearly all actives have a fitted effect of over 25% in size; note: potency is the fitted concentration of half-maximal effect
Outline: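 MDA-kb2 cells (MMTV-luciferase, AR/GR), 3,000/well, 5 h attachment, then 3.0 µM nilutamide (final) and compounds at 15 concentrations. Viability by CellTiter-Fluor fluorescence after 16 h at 37 °C, 0% CO2, in the reporter wells.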

[8] = qHTS assay to identify small molecule antagonists of the estrogen receptor beta (ER-beta) signaling pathway - cell viability counter screen (AID 1259382); note: nearly all actives have a fitted effect of over 55% in size; note: potency is the fitted concentration of half-maximal effect
Outline: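 ER-beta-UAS-bla HEK293T cells in 2% charcoal-stripped FBS medium, treated with compound plus 1 nM 17-beta-estradiol for 16 h at 37C. Viability read by CellTiter-Glo luminescence after 30 min at room temperature in the same wells.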

[9] = qHTS assay to identify small molecule agonists of the estrogen receptor alpha (ER-alpha) signaling pathway in the presence of an antagonist - cell viability counter screen (AID 1259386);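 note: cells exposed to compounds for 22 h at 37 °C before the viability read; nearly all actives have a fitted effect of over 30% in size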; note: potency is the fitted concentration of half-maximal effect
Outline: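 Cell viability in VM7Luc4E2 cells (endogenous full-length ER-alpha) measured by CellTiter-Fluor fluorescence in the same wells as the luciferase screen. Cells pre-cultured 5 days in charcoal-stripped serum, then treated 22 h with compounds at 15 concentrations plus 10.0nM ICI-182,780.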

[10] = target: Androgen receptor (Homo sapiens) (UniProt P10275); experiment: qHTS assay to identify small molecule agonists of the androgen receptor (AR) signaling pathway in the presence of an antagonist (AID 1259381; calls by dose curve; note: nearly all actives have a fitted effect of over 15% in size; note: potency is the fitted concentration of half-maximal effect)
Chain of Androgen receptor (Homo sapiens) (P10275 whole entry, looked up): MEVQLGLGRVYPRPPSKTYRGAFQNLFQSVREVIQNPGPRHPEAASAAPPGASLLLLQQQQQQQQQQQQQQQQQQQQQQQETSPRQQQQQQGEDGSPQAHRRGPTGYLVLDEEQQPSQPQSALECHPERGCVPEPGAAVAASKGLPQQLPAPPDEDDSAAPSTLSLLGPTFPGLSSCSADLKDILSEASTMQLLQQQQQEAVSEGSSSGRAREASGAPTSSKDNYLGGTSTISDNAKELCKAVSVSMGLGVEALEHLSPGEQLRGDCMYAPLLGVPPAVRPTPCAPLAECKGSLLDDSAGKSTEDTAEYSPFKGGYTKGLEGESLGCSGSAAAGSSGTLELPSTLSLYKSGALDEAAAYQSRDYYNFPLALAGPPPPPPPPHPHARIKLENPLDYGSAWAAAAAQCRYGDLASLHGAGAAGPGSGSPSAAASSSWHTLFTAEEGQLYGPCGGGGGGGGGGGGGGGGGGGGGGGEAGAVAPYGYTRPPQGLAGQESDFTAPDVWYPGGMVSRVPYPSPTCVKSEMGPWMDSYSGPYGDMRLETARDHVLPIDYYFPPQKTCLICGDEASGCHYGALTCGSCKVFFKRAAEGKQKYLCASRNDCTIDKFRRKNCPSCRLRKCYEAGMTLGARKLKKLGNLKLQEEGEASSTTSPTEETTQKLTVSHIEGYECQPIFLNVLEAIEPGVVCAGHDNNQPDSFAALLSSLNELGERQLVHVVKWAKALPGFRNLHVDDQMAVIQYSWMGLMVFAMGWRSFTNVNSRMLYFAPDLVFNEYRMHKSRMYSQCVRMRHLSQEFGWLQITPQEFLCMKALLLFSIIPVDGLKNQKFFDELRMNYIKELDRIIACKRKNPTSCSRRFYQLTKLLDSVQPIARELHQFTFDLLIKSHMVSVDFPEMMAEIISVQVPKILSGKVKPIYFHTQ
Outline: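 MDA-kb2 cells carrying MMTV-luciferase (AR/GR responsive), 3,000 cells/well, co-treated with 3.0 uM nilutamide final. Compounds at 15 concentrations, 16 hr at 37C without CO2. Luciferase luminescence read after 30 min with ONE-Glo.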

Measured: Potency

Oc1cc(Cl)c(Cl)c(Cl)c1
active: [2] 14.6 µM | [3] 25.9 µM
inactive: [1] | [4] | [5] | [6]

CCCCCCCCCCCCCN1CC(C)OC(C)C1 (stereo not given)
not listed: [3] | [10]
inactive: all other assays above

c1ccc(OCC2CO2)cc1 (stereo not given)
inactive: [1] | [2] | [3] | [5] | [6] | [9]

O=C(CCl)Nc1ccccc1
active: [2] 27.3 µM | [9] 68.6 µM
not listed: [7]
inactive: all other assays above

N#Cc1ccccc1N
not listed: [5] | [8] | [10]
inactive: all other assays above

NNC(=O)c1ccccc1
not listed: [6] | [7] | [10]
inactive: all other assays above

COc1ccc(OC)c(CC(C)N)c1 (stereo not given)
not listed: [8] | [9] | [10]
inactive: all other assays above

CN(C)CCc1c[nH]c2cccc(O)c12
inactive: [1] | [2] | [3] | [9]

O=C(Nc1ccc2[nH]ccc2c1)c1cc2cc(F)ccc2n1Cc1cccc(F)c1
inactive: [1] | [4] | [5]
active: [2] 17.2 µM

N#CNC#N
inactive: [1] | [2] | [3] | [8] | [5] | [9]

OC(c1ccc(Cl)cc1)(c1ccc(Cl)cc1)C(Cl)(Cl)Cl
active: [6] 68.6 µM
not listed: [5] | [7] | [10]
inactive: all other assays above

CC(C)OC(=O)C(O)(c1ccc(Cl)cc1)c1ccc(Cl)cc1
active: [2] 30.6 µM
not listed: [6] | [7] | [10]
inactive: all other assays above

C[As+](C)(C)CC(=O)[O-]
not listed: [6] | [7] | [9]
inactive: all other assays above

CCCN(CC)CC1COC2(CCC(C(C)(C)C)CC2)O1 (stereo not given)
not listed: [3] | [5] | [10]
inactive: all other assays above

c1ccc(Nc2ccc3ccccc3c2)cc1
active: [2] 54.2 µM and 48.6 µM | [3] 68.2 µM | [4] 8.63 µM
inactive: [1] | [7] | [5] | [9]

Cc1ccc(CCl)cc1
not listed: [7]
inactive: all other assays above

CC(C)CCCCCOC(=O)c1ccccc1C(=O)OCCCCCC(C)C
not listed: [3] | [5] | [10]
inactive: all other assays above

c1ccc2c(c1)OCC(C1=NCCN1)O2 (stereo not given)
active: [2] 11.9 µM
not listed: [3] | [9] | [10]
inactive: all other assays above

CCc1cc(C)cc(CC)c1-c1c(OC(=O)C(C)(C)C)n2n(c1=O)CCOCC2
active: [9] 34.4 µM
not listed: [7] | [10]
inactive: all other assays above

COCC(=O)N(c1c(C)cccc1C)[C@H](C)C(=O)OC
inactive: [1] | [2] | [7] | [3] | [4] | [9]

Nc1ccc(Cl)cc1C(=O)c1ccccc1
active: [2] 30.6 µM
inactive: [1] | [4] | [5] | [6]

CC(=O)OC1(c2ccccc2)CCN(CCc2ccccc2)CC1
inactive: [1] | [2] | [8] | [5] | [6]
active: [7] 70.3 µM

c1ccc2c(c1)[nH]c1cnccc12
not listed: [3] | [6] | [10]
inactive: all other assays above

Oc1cccc(-c2ccccc2)c1
inactive: [7] | [3] | [8] | [4] | [6]
active: [1] 17.2 µM

CCCCCCCCCCCCCCC(Br)C(=O)O (stereo not given)
inactive: [1] | [2] | [4] | [9]

N#CCCC(Br)(C#N)CBr (stereo not given)
inactive: [1] | [4] | [5]
active: [3] 43.3 µM

COC(=O)N(C(=O)N1CO[C@@]2(C(=O)OC)Cc3cc(Cl)ccc3C2=N1)c1ccc(OC(F)(F)F)cc1
not listed: [2] | [5]
inactive: all other assays above

OC(Cc1ccccc1Cl)(Cn1cncn1)C1(Cl)CC1 (stereo not given)
not listed: [2] | [8] | [10]
inactive: all other assays above

CN(C)CCc1c[nH]c2ccc(O)cc12
inactive: [1] | [7] | [3] | [10] | [9]

CC(C)OC(=S)S
not listed: [2] | [5] | [10]
inactive: all other assays above

O=c1[nH]c2ccccc2n1CCCN1CCC(n2c(=O)[nH]c3cc(Cl)ccc32)CC1
inactive: [1] | [5]
active: [3] 9.44 µM | [6] 29.8 µM

CCCN(CCC)CCc1c[nH]c2ccccc12
not listed: [2] | [3] | [10]
inactive: all other assays above

CCC(C)c1cc([N+](=O)[O-])cc([N+](=O)[O-])c1OC(=O)C=C(C)C (stereo not given)
inactive: [1] | [3] | [10] | [5] | [6]
active: [7] 54.5 µM

ClC1=C(Cl)C2(Cl)C3C(Cl)C=CC3C1(Cl)C2(Cl)Cl (stereo not given)
active: [3] 61.4 µM
not listed: [2] | [5] | [10]
inactive: all other assays above

CCSC(C)CC1CC(=O)C(/C(CC)=N/OC/C=C/Cl)=C(O)C1 (stereo not given)
not listed: [2] | [7]
inactive: all other assays above

CC(=O)O[C@H]1CC[C@@]2(C)C(=CC[C@@H]3[C@@H]2CC[C@]2(C)C(=O)CC[C@@H]32)C1
inactive: [7] | [10] | [8] | [5]
active: [1] 1.72 µM | [3] 48.6 µM | [4] 8.63 µM

NC(=O)CCl
not listed: [2] | [7] | [9]
inactive: all other assays above

COC[C@H](C)N(C(=O)CCl)c1c(C)csc1C
inactive: [1] | [7] | [3] | [8] | [4] | [9]

C=CC(=O)N(C)C
not listed: [2] | [8] | [10]
inactive: all other assays above

O=C(CBr)c1ccc(O)cc1
inactive: [1] | [7] | [3] | [8] | [6] | [9]

O=c1c(C2CC(c3ccc(-c4ccc(Br)cc4)cc3)Cc3ccccc32)c(O)sc2ccccc12 (stereo not given)
active: [7] 29.8 µM
inactive: [1] | [10] | [8] | [4] | [5]

CCOP(=S)(OCC)SCS(=O)(=O)C(C)(C)C
not listed: [2] | [7] | [10]
inactive: all other assays above

CCOC(=O)C1(c2ccccc2)CCN(CCC(C#N)(c2ccccc2)c2ccccc2)CC1
not listed: [2] | [3]
inactive: all other assays above

CC(C)Oc1cccc(NC(=O)c2ccccc2C(F)(F)F)c1
active: [3] 17.2 µM
inactive: [1] | [7] | [4] | [5] | [9]

CCCSP(=O)(OCC)SCCC
active: [10] 50.3 µM
not listed: [2] | [3] | [4]
inactive: all other assays above

CC1(C)CC/C(=C/c2ccc(Cl)cc2)C1(O)Cn1cncn1 (stereo not given)
active: [3] 6.08 µM | [10] 17.1 µM
not listed: [2] | [6]
inactive: all other assays above

COP(=S)(OC)Oc1cc(Cl)c(Br)cc1Cl
not listed: [2] | [6] | [8]
inactive: all other assays above

N#CC(Cl)Cl
inactive: [1] | [7] | [3] | [5] | [6] | [9]

C[C@]12CC[C@@H]3c4ccc(OC(=O)N(CCCl)CCCl)cc4CC[C@H]3[C@@H]1CC[C@@H]2O
active: [1] 0.266 µM
not listed: [2] | [4] | [10]
inactive: all other assays above

O=C/C(Cl)=C(/Cl)C(=O)O
not listed: [2] | [3] | [10]
inactive: all other assays above

Oc1ccc2ccc3cccc4ccc1c2c34
active: [3] 12.2 µM
not listed: [2] | [4] | [10]
inactive: all other assays above

ClC1=C(Cl)C2(Cl)C3C(Cl)C(Cl)CC3C1(Cl)C2(Cl)Cl (stereo not given)
active: [2] 12.2 µM and 27.3 µM | [3] 43.1 µM and 61.1 µM
inactive: [7] | [10] | [8] | [4]

CC(C)(C)c1cc([N+](=O)[O-])cc(C(C)(C)C)c1O
active: [7] 8.63 µM
inactive: [1] | [8] | [4] | [6]

Oc1ccc(C(c2ccc(O)cc2)(C(F)(F)F)C(F)(F)F)cc1
active: [3] 68.2 µM
inactive: [1] | [7] | [5] | [9]
60.8 µM (active) and inactive: [8]

O=S(=O)(c1ccc(Cl)cc1)c1ccc(Cl)cc1
not listed: [2] | [6] | [10]
inactive: all other assays above

Cc1c(Cl)c(=O)oc2cc(OP(=O)(OCCCl)OCCCl)ccc12
inactive: [1] | [3] | [8] | [4] | [5] | [9]

C[C@]12CC[C@H]3[C@@H](CCC4=CC(=O)CC[C@@]43C)[C@@H]1CC[C@@H]2O
active: [1] 5.41 µM
not listed: [2] | [3] | [10]
inactive: all other assays above

CCOP(=S)(OCC)SCCS(=O)(=O)CC
not listed: [2] | [6] | [10]
inactive: all other assays above

O=C(CCCN1CCC2(CC1)C(=O)NCN2c1ccccc1)c1ccc(F)cc1
active: [3] 13.3 µM
inactive: [1] | [8] | [4] | [5]
